Consider seven molecules from PubChem BioAssay (NCI).

This is part of a sample that, as a whole, favours compounds with a hit. Of some 83,000 tested, about 20% had one in any assay.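 Activity criterion: percent growth below 10, measured after cells in 96-well plates were exposed to a single compound concentration for 48 hours.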 Values without a mark were called inactive. Active and inactive are the calls of the source.

Test systems include HCT-15 colon; HT29 colon; SNB-75 CNS; SNB-19 CNS; U251 CNS; PC-3 prostate; SK-MEL-5 melanoma; UACC-62 melanoma; LOX IMVI melanoma; SK-MEL-28 melanoma; SK-MEL-2 melanoma; EKVX NSCLC; SN12C renal; UO-31 renal; TK-10 renal; ACHN renal; CAKI-1 renal; CCRF-CEM leukemia; MOLT-4 leukemia; A498 renal.
Holding throughout (assay): NCI-60 one-dose screen, 48 h (100 = growth as untreated, 0 = no growth, -100 = all killed)
What all share (details): 10 µM unless noted

Regarding `COc1ccc(C(=O)/C=C/c2ccc(OCc3ccccc3)c(OC)c2)cc1OC`, the growth with HCT-15 colon was 45.8%; in the assay with HT29 colon it was 10.6%; in the assay on SNB-75 CNS it was 34.1%; in the assay on SNB-19 CNS, 87.1%; in the assay with U251 CNS it was 10.1%; in the assay on PC-3 prostate, 46%. Besides, the growth in the assay on SK-MEL-5 melanoma was 66.1%; in the assay with UACC-62 melanoma it was 70.8%; in the assay on LOX IMVI melanoma it was 34.3%; with SK-MEL-28 melanoma it was 89.6%; in the assay on SK-MEL-2 melanoma it was 83.5%; with EKVX NSCLC, 54.7%. For the same molecule, the growth with SN12C renal is 61.1%; in the assay with UO-31 renal, 43.8%; with TK-10 renal it was 48.4%; in the assay on ACHN renal it was 79.8%; in the assay on CAKI-1 renal it was 55.5%; with CCRF-CEM leukemia, 17.4%. Besides, the growth in the assay with MOLT-4 leukemia was 44.8%.

As for `c1ccc(-c2nn(-c3ccccc3)[n+](-c3ccccc3-c3ccccc3)n2)cc1`, the growth is 101% in the assay with HCT-15 colon; 5.29% (active) in the assay with HT29 colon; 29.7% in the assay on SNB-75 CNS; 27.9% in the assay on SNB-19 CNS; 15% in the assay with U251 CNS; 2.58% (active) in the assay on PC-3 prostate. For the same molecule, the growth in the assay with SK-MEL-5 melanoma was -25.8% (active); in the assay with UACC-62 melanoma, 26.4%; in the assay on LOX IMVI melanoma, 12.5%; in the assay on SK-MEL-28 melanoma, 48.7%; with SK-MEL-2 melanoma, -15.8% (active); with EKVX NSCLC it was 11.7%. The growth was 12.9% in the assay on SN12C renal; 80.1% in the assay with UO-31 renal; 26% with TK-10 renal; 56% with ACHN renal; 88.2% in the assay with CAKI-1 renal; 17.2% in the assay on CCRF-CEM leukemia. Further, the growth with MOLT-4 leukemia is 22.9%.

On to `C=C1C(=O)O[C@H]2[C@H]1CC/C(CNC(=O)/C=C/c1ccc(Br)cc1)=C\CC[C@@]1(C)O[C@@H]21`, for which the growth in the assay with HCT-15 colon is -64.2% (active); in the assay with HT29 colon, -74.5% (active); with SNB-75 CNS it was 48.9%; in the assay with SNB-19 CNS, 15.9%; in the assay on U251 CNS, -28.3% (active); with PC-3 prostate, -55.2% (active). Moreover, the growth with SK-MEL-5 melanoma was 28.7%; in the assay with UACC-62 melanoma, -93.5% (active); in the assay with LOX IMVI melanoma, -95.2% (active); in the assay with SK-MEL-28 melanoma it was -66.1% (active); with SK-MEL-2 melanoma it was -18% (active); in the assay with EKVX NSCLC it was -47.8% (active). For the same molecule, the growth is -66.5% (active) with SN12C renal; -98.2% (active) in the assay with UO-31 renal; -67.9% (active) in the assay on TK-10 renal; -58.6% (active) with ACHN renal; -91.8% (active) with CAKI-1 renal; -2.6% (active) in the assay with CCRF-CEM leukemia. Moreover, in the assay on MOLT-4 leukemia, the growth was -22.7% (active).

As for `COc1cc(C2NC(c3cc(OC)c(OC)c(OC)c3)C(C#N)(C#N)C2(C#N)C#N)cc(OC)c1OC` (configuration not stated), the growth is 97.9% in the assay on HCT-15 colon; 105% in the assay on HT29 colon; 80.7% in the assay on SNB-75 CNS; 98.5% in the assay on SNB-19 CNS; 106% in the assay on U251 CNS; 99.3% in the assay with PC-3 prostate. Further, the growth is 89.5% in the assay on SK-MEL-5 melanoma; 98.2% in the assay with UACC-62 melanoma; 98.2% in the assay on LOX IMVI melanoma; 96.5% in the assay with SK-MEL-28 melanoma; 101% with SK-MEL-2 melanoma; 97.6% in the assay with EKVX NSCLC. The growth in the assay with SN12C renal was 100%; in the assay on UO-31 renal it was 83.8%; with TK-10 renal, 103%; in the assay on ACHN renal, 97.7%; in the assay with A498 renal, 107%; with CCRF-CEM leukemia, 136%.

In the case of `COc1cccc(C(Cc2ccccc2)Nc2ccccc2)c1OC` (configuration not stated), the growth with HCT-15 colon is 91.3%; in the assay on HT29 colon it was 73%; with SNB-75 CNS, 90.1%; in the assay on SNB-19 CNS, 104%; in the assay with U251 CNS it was 89.8%; with PC-3 prostate it was 83.2%. The growth with SK-MEL-5 melanoma was 97.1%; in the assay with UACC-62 melanoma it was 88.7%; with LOX IMVI melanoma, 98.1%; with SK-MEL-28 melanoma, 107%; in the assay with SK-MEL-2 melanoma, 83%; with EKVX NSCLC, 96.1%. The growth in the assay on SN12C renal was 103%; with UO-31 renal, 85.4%; with TK-10 renal it was 96.7%; in the assay with ACHN renal it was 106%; in the assay with A498 renal, 90%; in the assay on CCRF-CEM leukemia, 87.5%. Besides, the growth in the assay on MOLT-4 leukemia is 78.6%.

With `O=C1OC(=O)C2C1CC=CC2c1ccccc1` (configuration not stated), the growth is 105% in the assay on HCT-15 colon; 86.3% in the assay with HT29 colon; 83.7% in the assay on SNB-75 CNS; 93.7% in the assay on SNB-19 CNS; 87.8% with U251 CNS; 73.1% in the assay with PC-3 prostate. For the same molecule, the growth with SK-MEL-5 melanoma was 98.6%; in the assay on UACC-62 melanoma it was 94.4%; with LOX IMVI melanoma, 71.7%; in the assay with SK-MEL-28 melanoma it was 91.8%; with SK-MEL-2 melanoma, 97.3%; in the assay on EKVX NSCLC, 90.9%. Also, the growth is 87.6% in the assay on SN12C renal; 88.9% in the assay on UO-31 renal; 102% in the assay with TK-10 renal; 104% in the assay on ACHN renal; 102% with CAKI-1 renal; 84.2% in the assay with CCRF-CEM leukemia. In addition, the growth in the assay on MOLT-4 leukemia was 90.6%.

In the case of `C#CC(=O)Nc1cccc2c1cc(C)n2-c1nc2c(c(NCc3ccccc3)n1)CCCC2`, the growth is -74.4% (active) with HCT-15 colon; -58.2% (active) in the assay with HT29 colon; -25.6% (active) in the assay with SNB-75 CNS; -71.9% (active) with SNB-19 CNS; -91.9% (active) in the assay with U251 CNS; -56.5% (active) in the assay on PC-3 prostate. For the same molecule, the growth in the assay on SK-MEL-5 melanoma was -96.1% (active); with UACC-62 melanoma, -73.7% (active); in the assay on LOX IMVI melanoma, -65.8% (active); in the assay on SK-MEL-28 melanoma, -58.4% (active); with SK-MEL-2 melanoma it was -74.5% (active); in the assay on EKVX NSCLC it was -39.3% (active). Moreover, the growth was -66.2% (active) with SN12C renal; -76% (active) in the assay with UO-31 renal; -98.1% (active) in the assay with TK-10 renal; -73.6% (active) in the assay on ACHN renal; -43.2% (active) in the assay with CAKI-1 renal; -26.5% (active) with CCRF-CEM leukemia. In the assay with MOLT-4 leukemia, the growth was -33.4% (active).
